Molecules are shown by their SMILES. Active and inactive are the calls of the source. The call rests on the fitted dose curve; in most records, active means well fitted cell-killing curve with a large enough effect in the repeat runs; inconclusive means weak or mixed curves, or effect the other way; inactive means flat fitted curve, though single readings scatter.

Results on 40 compounds are retold here after PubChem BioAssay (Tox21).
On the % scale 0 is the no-effect control and ±100 the full control effect.

This experiment is described as follows: qHTS assay to identify small molecule HDAC inhibitors - cell viability counter screen (AID 1259365). Further: nearly all actives have a fitted effect of over 50% in size. The note with it: HCT-116 viability, CellTiter-Glo ATP luminescence, 2 h; series mostly up to 92.4 µM; activity change, negative = cytotoxicity: at the top concentration. The source says:
U.S. Tox21 Program National Center for Advancing Translational Sciences [NCATS] NIH Chemical Genomics Center [NCGC] U.S. Environmental Protection Agency [EPA] National Institutes of Environmental Health Sciences [NIEHS] National Toxicology Program [NTP] U.S. Food and Drug Administration [FDA] Tox21 Assay Overview: Histone deacetylases (HDACs) are a group of epigenetic enzymes that regulate gene expression by histone deacetylation. HDACs are capable of introducing epigenetic modifications and such aberrations contribute to the onset and progression of several human diseases, thus making HDACs a popular therapeutic target. For identifying endogenous class I/II HDAC inhibitors a homogenous, luminogenic HDAC I/II cell based assay was used to measure the relative activity of class I and II HDACs from cells. Wild type HCT-116 cells were used to screen Tox21 compound libraries for identifying class I/II HDAC inhibitors.
Tox21 Assay Protocol Summary: HCT-116 cells were dispensed at 1,500 per well in 5uL of culture medium into white solid bottom 1536-well plates (Greiner Bio-One, Monroe, NC) using a Multidrop Combi (Thermo Scientific, Waltham, MA) dispenser. The assay plates were incubated at 37 C and 5% CO2 for an overnight, and then 23nL of compounds dissolved in DMSO and positive control were transferred using a Pintool station (Wako, San Diego, CA). The assay plates were incubated at 37C and 5% CO2 for 2hr. After compound treatment, 4uL of CellTiter-Glo reagent (Promega Corporation, Madison, WI) was added to each well of the assay plates using Flying Reagent Dispenser (FRD, Aurora Discovery, San Diego, CA) and incubated the assay plates at room temperature for 30min. The luminescence signal was quantified using a ViewLux plate reader (Perkin Elmer, Shelton, CT).
(In qHTS, concentration-response curves come from the screen itself.)
With `CCC(C)N(C)C(=O)c1cc2ccccc2c(-c2ccccc2Cl)n1` (stereo not given), the “activity change, negative = cytotoxicity” value is 0.669% [at 42.5 µM] (inactive).

Turning to `SC1CCCC1`, the “activity change, negative = cytotoxicity” value was 4.23% (inactive).

Regarding `CC(=O)OCCc1ccccc1`, the “activity change, negative = cytotoxicity” value was 2.06% (inactive).

`CC(Cc1cccc(C(F)(F)F)c1)NCCOC(=O)c1ccccc1` (stereo not given): the “activity change, negative = cytotoxicity” value was -9.65% [at 42.5 µM] (inactive).

For `Oc1ccc2c(c1)OCO2`, the “activity change, negative = cytotoxicity” value is -0.557% (inactive).

`O=C(O)/C=C/c1cnc[nH]1`: the “activity change, negative = cytotoxicity” value was 0.743% (inactive).

Turning to `OCC1CC2CC1C1CCC(CO)C21` (stereo not given), the “activity change, negative = cytotoxicity” value was -0.0237% (inactive).

Regarding `CCCCCC(CO)CCC` (stereo not given), the “activity change, negative = cytotoxicity” value is -1.61% (inactive).

In the case of `O=C(Nc1ccccc1)OCC(CN1CCCCC1)OC(=O)Nc1ccccc1` (stereo not given), the “activity change, negative = cytotoxicity” value is -2.29% [at 42.5 µM] (inactive).

`O=C1c2cccc(O)c2C(=O)c2c(O)cc(CO)cc21`: the “activity change, negative = cytotoxicity” value was -0.183% (inactive).

Consider `CN(C)CCCOc1nn(Cc2ccccc2)c2ccccc12`, for which the “activity change, negative = cytotoxicity” value is -2.91% [at 42.5 µM] (inactive).

On to `CC(=O)c1c(C)c([N+](=O)[O-])c(C(C)(C)C)c([N+](=O)[O-])c1C`, for which the “activity change, negative = cytotoxicity” value is -6.02% (inactive).

For `Cc1cccc(OCCOc2cccc(C)c2)c1`, the “activity change, negative = cytotoxicity” value was -7.55% (inactive).

Take `Cc1ccc2c(ccc3ccccc32)c1`: the “activity change, negative = cytotoxicity” value is 4.52% (inactive).

`N[C@H]1C(O)O[C@H](CO)[C@H](O)[C@@H]1O` (stereo not given in full): the “activity change, negative = cytotoxicity” value is -10.5% (inactive).

As to `COc1cc(C(C)(C)C)c(O)c(C(C)(C)C)c1`, the “activity change, negative = cytotoxicity” value is -13.9% (inactive).

On to `CC(C(=O)O)c1ccc(C(=O)c2ccccc2)s1` (stereo not given), for which the “activity change, negative = cytotoxicity” value is -10.4% [at 42.5 µM] (inactive).

On to `CC(C)CCCCCCOC(=O)c1ccc(C(=O)OCCCCCCC(C)C)c(C(=O)OCCCCCCC(C)C)c1`, for which the “activity change, negative = cytotoxicity” value is 3.49% (inactive).

Take `CCC(=O)OC(C)(C)C1CC=C(C)CC1` (stereo not given): the “activity change, negative = cytotoxicity” value was 1.89% (inactive).

As for `Cn1c(=O)c2c(ncn2CC(O)CO)n(C)c1=O` (stereo not given), the “activity change, negative = cytotoxicity” value is -0.953% [at 42.5 µM] (inactive).

`CCCOc1ccc2nc(NC(=O)OC)[nH]c2c1`: the “activity change, negative = cytotoxicity” value is 2.49% [at 42.5 µM] (inactive).

`CN1CCN(C2=Nc3ccccc3Sc3ccc(Cl)cc32)CC1`: the “activity change, negative = cytotoxicity” value was -0.29% [at 42.5 µM] (inactive).

Turning to `CC(=O)SCc1ccco1`, the “activity change, negative = cytotoxicity” value is 2.38% (inactive).

Turning to `C=C(C)C(=O)OCCOc1ccccc1`, the “activity change, negative = cytotoxicity” value is -0.379% (inactive).

As to `O=C(c1ccc(O)cc1)c1ccc(O)cc1`, the “activity change, negative = cytotoxicity” value was 13.5% (inactive).

Take `CCN(CC)CCNC(C(=O)OCCC(C)C)c1ccccc1` (stereo not given): the “activity change, negative = cytotoxicity” value is -0.302% [at 42.5 µM] (inactive).

For `CCCCCCCCC(CO)CCCCCC` (stereo not given), the “activity change, negative = cytotoxicity” value was 1.97% (inactive).

Take `CC(C)c1ccc2c(C(C)C)cc(C(C)C)c(S(=O)(=O)O)c2c1`: the “activity change, negative = cytotoxicity” value was 2.92% (inactive).

Consider `O=C=NC1CCC(CC2CCC(N=C=O)CC2)CC1` (stereo not given), for which the “activity change, negative = cytotoxicity” value was -2.94% (inactive).

For the compound `Cc1nc2ccccc2n1Cc1ccc(Cl)cc1`, the “activity change, negative = cytotoxicity” value is -1.04% [at 42.5 µM] (inactive).

Regarding `CCCCOc1cc(C(=O)OCCN(CC)CC)ccc1N`, the “activity change, negative = cytotoxicity” value is -2.02% [at 42.5 µM] (inactive).

Regarding `O=[N+]([O-])c1cc[n+]([O-])cc1`, the “activity change, negative = cytotoxicity” value is -15.5% (inactive).

Turning to `NC(N)=N/N=C/c1c(Cl)cccc1Cl`, the “activity change, negative = cytotoxicity” value was 1.82% [at 42.5 µM] (inactive).

With `CCOc1ccc2[nH]cc(C(=O)NCc3ccccc3)c(=O)c2n1`, the “activity change, negative = cytotoxicity” value was -0.194% (inactive).

For `CN(C)C/C=C(/c1ccc(Br)cc1)c1cccnc1`, the “activity change, negative = cytotoxicity” value is 1.52% [at 42.5 µM] (inactive).

On to `CCCCCCCCCC=O`, for which the “activity change, negative = cytotoxicity” value is 3.27% (inactive).

With `CCCCOc1ccc(CC(=O)NO)cc1`, the “activity change, negative = cytotoxicity” value is -2.8% [at 42.5 µM] (inactive).

`c1ccc(OCc2ccc(CCCN3CCOCC3)cc2)cc1`: the “activity change, negative = cytotoxicity” value is -1.19% [at 42.5 µM] (inactive).

Turning to `CC(C)(C)c1cc(CO)cc(C(C)(C)C)c1O`, the “activity change, negative = cytotoxicity” value is -8.96% (inactive).

Consider `C=Cc1c(C)c2cc3[nH]c(cc4nc(cc5nc(cc1[nH]2)C(C)=C5CCC(=O)O)C(CCC(=O)O)=C4C)c(C)c3C=C`, for which the “activity change, negative = cytotoxicity” value was -11.5% [at 42.5 µM] (inactive).
